Records with an inconclusive call do not appear. A call without a number means that no potency is given here. The source made the active and inactive calls. The call rests on the fitted dose curve; in most records, active means well fitted activation curve with a large enough effect; inconclusive means small, poorly fitted or top-dose-only effect; inactive means no such curve, though single readings can be large or run the other way.
The compounds below were run against D(1A) dopamine receptor (Homo sapiens) (UniProt P21728) (assay: HTS Assay for Allosteric Agonists of the Human D1 Dopamine Receptor: Primary Screen for Potentiators (AID 488982)). Settings: HEK293 T-REx D1 inducible cells, calcium flux, kinetic fluorescence; series mostly up to 8.37 µM.
Excerpt: Dopamine receptors (DARs) are involved in the etiology and/or therapy of a number of neuropsychiatric and endocrine disorders. For instance, all receptor-based antiparkinsonian drugs work via stimulating the […] DAR subtype whereas all FDA-approved antipsychotic agents are antagonists of this receptor. […] There are three different types of allosteric modulators that we are seeking, two of which will stimulate or augment receptor signaling, allosteric agonists and potentiators, while the third, allosteric antagonists, will attenuate receptor signaling. The present primary screening assay measures compound agonism by tracking calcium flux in a […], inducible Hek293 Trex D1 cell line.
Freshly passaged cells are plated in 1536 well black, clear bottom plates at a density of 4000 cells/well in 3 ul of complete media containing 1x tetracycline inducer. After an overnight incubation at 30 C in 5% CO2, cells are loaded with 2 ul of the no wash Calcium Assay Kit (ABD Bioquest) and incubated at room temperature for 30 to 90 minutes. A 10 cycle (1 second/cycle) baseline measurement is taken and then the FDSS online 1536 pintool delivers 23 nl of compound library (as well as dopamine controls) to the plate. The plate is measured for kinetically at 1 cycle/sec for 180 seconds and is considered to be the agonist portion of the assay (eg, compounds which activate a positive calcium response during this portion are flagged as potential agonists). Following the 180 second read, 1 ul of an EC20 of dopamine is delivered by an onboard pipette head. Measurements are taken kinetically for an additional 180 seconds.
Potency means the concentration at half of the fitted maximal effect.

Chain of D(1A) dopamine receptor (Homo sapiens) (P21728 whole entry, looked up): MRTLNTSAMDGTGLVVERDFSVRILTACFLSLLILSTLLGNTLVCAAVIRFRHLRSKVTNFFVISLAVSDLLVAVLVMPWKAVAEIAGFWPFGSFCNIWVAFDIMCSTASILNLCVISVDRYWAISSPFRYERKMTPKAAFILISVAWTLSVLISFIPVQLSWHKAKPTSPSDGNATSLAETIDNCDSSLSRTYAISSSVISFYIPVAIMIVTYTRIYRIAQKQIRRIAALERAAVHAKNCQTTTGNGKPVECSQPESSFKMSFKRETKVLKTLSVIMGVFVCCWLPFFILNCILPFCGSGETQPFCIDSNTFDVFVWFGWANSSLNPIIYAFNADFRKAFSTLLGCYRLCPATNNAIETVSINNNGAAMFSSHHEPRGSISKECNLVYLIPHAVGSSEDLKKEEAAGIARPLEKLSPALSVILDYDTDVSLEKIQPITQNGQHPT

| Compound | Potency |
| --- | --- |
| N[C@@H](CCC(=O)N[C@H](CSN=O)C(=O)NCC(=O)O)C(=O)O | inactive |
| Cn1c(=O)c2c(nc(/C=C/c3cccc(Cl)c3)n2C)n(C)c1=O | inactive |
| CCCCOc1cc(CC2CNC(=O)N2)ccc1OC (stereo not given) | inactive |
| CCCOC(=O)c1c(-c2ccccc2)nc(CC)c(C(=O)SCC)c1CCC | 2.91 µM (active) |
| N[C@H]1CONC1=O | inactive |
| COc1ccc2c(c1)c(CC(=O)O)c(C)n2Cc1ccc(Cl)cc1 | inactive |
| CCn1c(=O)[nH]c2cc(Cl)c(Cl)cc21 | inactive |
| CCCCCCCCCC(=O)NC(CN1CCOCC1)[C@H](O)c1ccccc1 (stereo not given in full) | inactive |
| C=CCN1CCc2cc(O)c(O)cc2C(c2ccccc2)C1 (stereo not given) | inactive |
| CC[C@@H]1Cc2cc(O)ccc2C2=C1c1ccc(O)cc1C[C@H]2CC | 2.59 µM (active) |
| COc1cc(C(O)C(=O)O)ccc1O (stereo not given) | inactive |
| O=C(O)c1cc(=O)cc(C(=O)O)[nH]1 | inactive |
| CSc1nc(N)c2ncn([C@@H]3O[C@H](COP(=O)(O)OP(=O)(O)O)C(O)[C@H]3O)c2n1 (stereo not given in full) | 0.0517 µM (active) |
| c1ccc(CN2CCC3(CCCc4ccccc43)CC2)cc1 | inactive |
| Nc1ncnc2c1ncn2C1CCCC1 | inactive |
| NC(N)=N[C@@H](CCC(=O)O)C(=O)O | inactive |
| Cn1cc(C(F)(F)F)nc1-c1ccc(OCC(O)CNCCOc2ccc(O)c(C(N)=O)c2)cc1 (stereo not given) | inactive |
| C=C1C[C@@]23CC[C@H]4[C@@](C)(CCC[C@@]4(C)C(=O)OC4OC(CO)C(O)C(O)C4O)[C@@H]2CC[C@]1(OC1OC(CO)C(O)C(O)C1OC1OC(CO)C(O)C(O)C1O)C3 (stereo not given in full) | inactive |
| CCN(c1nc(N)c(C(=O)N=C(N)N)nc1Cl)C(C)C | inactive |
| COc1ccc(CCn2nnnc2C2(c3ccc(C)cc3)CC2)cc1 | inactive |

| Compound | Potency |
| --- | --- |
| C[N+](C)(C)CC=O | inactive |
| CN(C)S(=O)(=O)c1ccc2c(c1)/C(=C/c1cc3c([nH]1)CCCC3)C(=O)N2 | inactive |
| CN(CC[C@@H](Oc1ccc(C(F)(F)F)cc1)c1ccccc1)CC(=O)O | inactive |
| CCCCCCCCCCC(C)(C)C(=O)Nc1c(OC)cc(OC)cc1OC | inactive |
| CCCn1c(=O)c2[nH]c(C3CCCC3)nc2n(CCC)c1=O | inactive |
| CC1=C(C(=O)O)N2C(=O)[C@@H](NC(=O)C(N)C3=CCC=CC3)[C@H]2SC1 (stereo not given in full) | inactive |
| NCC(O)(CS(=O)(=O)O)c1ccc(Cl)cc1 (stereo not given) | inactive |
| CC1CNCCN1S(=O)(=O)c1cccc2cnccc12 (stereo not given) | inactive |
| Cc1nc(N=Nc2ccc(C(=O)O)cc2)c(COP(=O)(O)O)c(C=O)c1O | inactive |
| N[C@H](C(=O)O)[C@H]1C[C@@H]1C(=O)O | inactive |
| N#C/C(=C\c1ccc(O)c(O)c1)C(=O)NCCc1ccccc1 | inactive |
| O=C(O)C1=CCCN(CCON=C(c2ccccc2)c2ccccc2)C1 | inactive |
| NC(N)=NC(N)=Nc1ccccc1 | inactive |
| NCC(O)c1ccc(O)c(O)c1 (stereo not given) | inactive |
| C#CCn1c(=O)c2c(ncn2C)n(C)c1=O | inactive |
| Oc1ccc(/C=C/c2ccc(/C=C/c3ccc(O)cc3)c(Br)c2)cc1 | inactive |
| N=C(N)SCCc1cnc[nH]1 | inactive |
| CSC(=N)N | inactive |
| C[C@]12C=CC(=O)C=C1CC[C@@H]1C2=CC[C@]2(C)[C@@H](C(=O)CN3CCN(c4cc(N5CCCC5)nc(N5CCCC5)n4)CC3)CC[C@@H]12 | inactive |
| CC(C)(C)c1ccc(/C=C/C(=O)Nc2ccc3c(c2)OCCO3)cc1 | inactive |
